# In PubChem BioAssay (NCATS):
# Values without a mark were called inactive. Records with an inconclusive call do not appear. Calls of active or inactive are those of the source. Calls follow the shape of the dose curve; as a rule, active = well fitted curve in the direction sought with a large enough effect; inconclusive = small, poorly fitted or top-dose-only effect, or another doubt; inactive = no such curve, though single readings can be large; an effect the other way counts as inactive or inconclusive.
# Key:
# [1] = Quantitative High-Throughput drug screen in 47 multiple myeloma cell lines against the NCATS MIPE library collection: KMS11_JCRBsus cell viability assay (AID 1919873); also: nearly all actives have a fitted effect of over 50% in size; also: potency is read from the fitted curve at half-maximal effect
# Method in brief: (§1)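 Plated at 500 cells per well, myeloma lines received MIPE 4.0 compounds by pin tool. Following 48 h culture at 37 °C, CellTiter-Glo luminescence gave viability relative to DMSO and media-only controls.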
# [2] = Quantitative High-Throughput drug screen in 47 multiple myeloma cell lines against the NCATS MIPE library collection: KMS28BM_JCRB cell viability assay (AID 1919874); also: nearly all actives have a fitted effect of over 35% in size; also: potency is read from the fitted curve at half-maximal effect
# Method in brief: as §1
# [3] = molecular target: Cytochrome P450 2D6 (Homo sapiens) (UniProt P10635); assay: qHTS for inhibitors of CYP2D6 against the NCATS DSHEA and TCM libraries (AID 1919972); also: % is scaled to controls: 0 for no effect and ±100 for the full control effect
# Method in brief: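 Steps: enzyme plus luciferin substrate dispensed; test substances pinned; 15 min RT; 1x NADPH regenerating solution added, 30–45 min RT protected from light; detection reagent, 30 min RT; luminescence measured. Minus-enzyme wells as background.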
# [4] = KB-3-1 P-gp reporter qHTS against the NCATS DSHEA and TCM libraries (AID 1919975); also: 0% is about no effect
# Method in brief: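 72 h exposure of KB-3-1 cells (DMEM, 10% FBS) to DSHEA/TCM samples, concentration-response; cell viability measured as CellTiter-Glo luminescence after 30 min at room temperature.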
# [5] = molecular target: Cytochrome P450 1A2 (Homo sapiens) (UniProt P05177); assay: qHTS for inhibitors of CYPIA2 against the NCATS DSHEA and TCM libraries (AID 1919976); also: potency is read from the fitted curve at half-maximal effect
# Method in brief: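 In this quantitative HTS, inhibition of recombinant human CYP1A2 was measured as loss of luciferin-derived luminescence. Turnover ran 30-45 min at RT after NADPH regeneration solution was added.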
# [6] = qHTS Counterscreen for compound interference against the NCATS DSHEA and TCM libraries (AID 1919978); details: firefly luciferase detection reagent interference, luminescence; also: % of control where 0% means no effect
# Method in brief: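 Read-out is luminescence after 30 min at RT with luciferin detection reagent. Before that, compounds (19.5 nM to 39.8 uM final) sat 15 min at RT with 1 uM D-luciferin or 100 mM potassium phosphate buffer. PTC124 served as intraplate control.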
# [7] = Dual reporter qHTS for agonist of Pregnane X Receptor (hPXR) against the NCATS DSHEA and TCM libraries: Fluorescence readout (AID 1920058); also: 0% is about no effect
# Method in brief: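 Measures viability of the PXR reporter HepG2 line by protease-substrate fluorescence (405/540 nm), taken 1 h after CellTiter-Fluor addition. Substances are tested as concentration series over a ~24 h exposure, with rifampicin as agonist control.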
# Chain of Cytochrome P450 2D6 (Homo sapiens) (P10635 whole entry, looked up): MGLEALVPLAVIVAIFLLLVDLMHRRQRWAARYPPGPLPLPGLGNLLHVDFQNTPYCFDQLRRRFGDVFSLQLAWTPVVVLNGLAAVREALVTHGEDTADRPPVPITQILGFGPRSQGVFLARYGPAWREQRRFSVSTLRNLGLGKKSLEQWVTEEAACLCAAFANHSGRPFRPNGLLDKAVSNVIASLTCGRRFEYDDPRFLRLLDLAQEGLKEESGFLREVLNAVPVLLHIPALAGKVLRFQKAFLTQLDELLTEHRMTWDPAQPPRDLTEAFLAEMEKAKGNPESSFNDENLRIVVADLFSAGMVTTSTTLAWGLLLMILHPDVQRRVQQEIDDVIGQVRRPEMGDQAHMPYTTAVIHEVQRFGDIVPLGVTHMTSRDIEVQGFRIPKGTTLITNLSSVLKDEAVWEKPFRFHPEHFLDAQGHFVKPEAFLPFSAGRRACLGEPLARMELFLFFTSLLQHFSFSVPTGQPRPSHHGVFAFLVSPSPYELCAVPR
# Chain of Cytochrome P450 1A2 (Homo sapiens) (P05177 whole entry, looked up): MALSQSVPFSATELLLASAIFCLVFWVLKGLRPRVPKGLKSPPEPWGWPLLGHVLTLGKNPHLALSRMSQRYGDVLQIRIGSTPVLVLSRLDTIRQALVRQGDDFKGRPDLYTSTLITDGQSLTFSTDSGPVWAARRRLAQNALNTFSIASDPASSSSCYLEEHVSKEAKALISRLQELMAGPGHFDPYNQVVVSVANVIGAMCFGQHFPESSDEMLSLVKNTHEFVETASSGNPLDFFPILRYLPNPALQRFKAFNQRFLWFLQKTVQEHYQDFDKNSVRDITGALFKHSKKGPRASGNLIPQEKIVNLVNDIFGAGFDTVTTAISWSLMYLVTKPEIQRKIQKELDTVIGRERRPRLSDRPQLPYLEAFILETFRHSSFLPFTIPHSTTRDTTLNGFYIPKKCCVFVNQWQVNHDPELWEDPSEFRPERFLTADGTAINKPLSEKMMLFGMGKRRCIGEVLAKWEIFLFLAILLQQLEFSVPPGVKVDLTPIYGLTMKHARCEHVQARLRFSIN
smiles,measurement,setting,value
O=C(C=Cc1ccc(CN(CCO)CCc2c[nH]c3ccccc23)cc1)NO,Potency,[1],52.6 nM (active)
same,Potency,[2],52.6 nM (active)
O=C(CN1C(=O)C2(CCCC2)NC[C@H]1c1cc(F)cc(F)c1)Nc1ccc2c(c1)C[C@@]1(C2)C(=O)Nc2ncccc21,Potency,[1],inactive
same,Potency,[2],inactive
CCOC(=O)[C@@H](N)Cc1ccc(-c2cc(O[C@H](c3ccc(Cl)cc3-n3ccc(C)n3)C(F)(F)F)nc(N)n2)cc1,Potency,[1],16600 nM (active)
same,Potency,[2],18700 nM (active)
COc1cc(CCc2cc(NC(=O)c3ccc(N4C[C@@H](C)N[C@@H](C)C4)cc3)n[nH]2)cc(OC)c1,Potency,[1],4690 nM (active)
same,Potency,[2],16600 nM (active)
CCN(CC)CCCCNc1ncc2c(n1)N(C)C(=O)N(c1c(Cl)c(OC)cc(OC)c1Cl)C2,Potency,[1],20900 nM (active)
same,Potency,[2],11800 nM (active)
O=C(O)CCCCCC(=O)NN=C1CCCC1,Potency,[1],inactive
same,Potency,[2],inactive
COc1ccc2c(c1OC)C(=O)OC2[C@H]1c2c(cc3c(c2OC)OCO3)CCN1C (some centres not stated),Potency,[1],26.4 nM (active)
same,Potency,[2],20.9 nM (active)
COc1cc(C)c(C=CC(C)=CC=CC(C)=CC(=O)O)c(C)c1C,Potency,[1],inactive
same,Potency,[2],inactive
C#Cc1cccc(Nc2ncnc3cc(OCCOC)c(OCCO)cc23)c1,Potency,[1],8330 nM (active)
same,Potency,[2],8330 nM (active)
Nc1ncn([C@@H]2O[C@H](CO)[C@@H](O)[C@@H]2O)c(=O)n1,Potency,[1],14800 nM (active)
same,Potency,[2],16600 nM (active)
c1ccc(CNc2nc(NCc3ccccc3)c3ccccc3n2)cc1,Potency,[1],11800 nM (active)
same,Potency,[2],11800 nM (active)
COc1cccc2c1C(=O)c1c(O)c3c(c(O)c1C2=O)C[C@@](O)(C(=O)CO)C[C@H]3O[C@H]1C[C@H](N)[C@H](O)[C@H](C)O1,Potency,[1],743 nM (active)
same,Potency,[2],296 nM (active)
COc1cc([C@@H]2c3cc4c(cc3[C@H](O)[C@H]3COC(=O)[C@@H]23)OCO4)cc(OC)c1OC,Potency,[1],29.6 nM (active)
same,Potency,[2],41.8 nM (active)
CCNC(=O)Nc1ccc(-c2nc3c(c(N4CCOC[C@H]4C)n2)CCN(C2COC2)C3)cc1,Potency,[1],296 nM (active)
same,Potency,[2],526 nM (active)
COc1cc(OC)c(C=CS(=O)(=O)Cc2ccc(OC)c(NCC(=O)O)c2)c(OC)c1,Potency,[1],93.5 nM (active)
same,Potency,[2],132 nM (active)
C=C1C(=O)O[C@H]2[C@@H]1CCC(C)=CCC[C@@]1(C)O[C@@H]21,Potency,[1],3320 nM (active)
same,Potency,[2],7430 nM (active)
CN[C@H](CC(C)C)C(=O)N[C@H]1C(=O)N[C@@H](CC(N)=O)C(=O)N[C@@H]2C(=O)N[C@H]3C(=O)N[C@H](C(=O)N[C@H](C(=O)O)c4cc(O)cc(O)c4-c4cc3ccc4O)[C@H](O)c3ccc(c(Cl)c3)Oc3cc2cc(c3O[C@@H]2O[C@H](CO)[C@@H](O)[C@H](O)[C@@H]2O[C@H]2C[C@](C)(N)[C@H](O)[C@H](C)O2)Oc2ccc(cc2Cl)[C@H]1O,Potency,[1],inactive
same,Potency,[2],inactive
Cc1nc(NC(=O)N2CCC[C@@H]2C(N)=O)sc1-c1ccnc(C(C)(C)C(F)(F)F)c1,Potency,[1],166 nM (active)
same,Potency,[2],1180 nM (active)
CC1=C(C(=O)Nc2cc3cn[nH]c3cc2F)C(c2ccc(Cl)cc2F)N=C(c2ccnc(Cl)c2)N1 (configuration not stated),Potency,[1],14800 nM (active)
same,Potency,[2],23500 nM (active)
Cn1cnc(=N)c2[nH]cnc21,Potency,[1],93.5 nM (active)
same,Potency,[2],46.9 nM (active)
C#CCC(Cc1cnc2nc(N)nc(N)c2n1)c1ccc(C(=O)N[C@@H](CCC(=O)O)C(=O)O)cc1 (some centres not stated),Potency,[1],93.5 nM (active)
same,Potency,[2],33.2 nM (active)
C=C1C(=CC=C2CCC[C@]3(C)[C@@H]([C@H](C)CCCC(C)(C)O)CC[C@@H]23)C[C@@H](O)C[C@@H]1O,Potency,[1],9350 nM (active)
same,Potency,[2],1870 nM (active)
CC1(C)O[C@@H]2C[C@H]3[C@@H]4CCC5=CC(=O)C=C[C@]5(C)[C@@H]4[C@@H](O)C[C@]3(C)[C@]2(C(=O)CO)O1,Potency,[1],33.2 nM (active)
same,Potency,[2],inactive
C=CC(=O)Nc1cccc(Nc2nc(NC3CCC(N(C)C)CC3)nc3c2ncn3C(C)C)c1 (configuration not stated),Potency,[2],209 nM (active)
COc1ccc(C(C)=O)c(O)c1,Potency,[1],inactive
same,outcome,[3],inactive
same,outcome,[4],inactive
same,Potency,[5],15800 nM (active)
same,max response,[6],3.21%
same,outcome,[7],inactive
C[C@@]12C(=O)OC(=O)[C@@]1(C)C1CCC2O1,Potency,[1],743 nM (active)
same,Potency,[2],1050 nM (active)
C[C@]12CC[C@@H]3c4ccc(O)cc4CC[C@H]3[C@H]1CC[C@H]2O,Potency,[1],14800 nM (active)
same,Potency,[2],23500 nM (active)
